# Sampled rows, rich in hits. Any-hit rate of the full collection: about 3.5%.
# TEAD-YAP block = TEAD-YAP interaction inhibition, primary screen, TEAD-YAP interaction inhibitor project, luminescence, HEK-TIYL cells; 640,000 compounds, 1.4% hits; TEAD-Gal4/YAP UAS-luciferase luminescence; inhibition, % at 9.12 µM; in the data active = inhibition above about 32%;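 also: 0% = median of test compound wells and 100% = reference inhibitor wells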
# MITF primary = MITF inhibitors, primary screen, biochemical, AlphaScreen, human; Microphthalmia-associated transcription factor (Homo sapiens), O75030; 650,000 compounds, 0.91% hits; AID 1259374, 2018; inhibition, % at 2.6 µM; AlphaScreen MITF homodimerization, bead proximity signal; in the data active = inhibition above about 50%;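 also: 0% = vehicle wells with protein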
# GPR151 activ = activators of human GPR151, primary screen, cell-based, PathHunter beta-arrestin, luminescence; G-protein coupled receptor 151 (Homo sapiens), Q8TDV0; PathHunter beta-arrestin GPR151 cells; activation, % at 11.2 µM; 650,000 compounds, 1% hits; in the data active = activation above about 4.9%;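 also: 0% = median of compound wells and 100% = cells with positive control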
# FBW7 activator = FBW7 E3 ligase activators, primary screen, biochemical, AlphaScreen, human; AID 1259310, 2017; AlphaScreen FBW7–phospho-cyclin E peptide binding, activator screen; normalized activity (activation), % at 26.1 µM; 650,000 compounds, 0.13% hits; F-box/WD repeat-containing protein 7 (Homo sapiens), Q969H0; in the data active = normalized activity above about 1.9%;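 also: purified mutant Fbw7 with reduced substrate affinity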
# MITF confirm = MITF inhibitors, retest of hits, confirmation, biochemical, AlphaScreen, triplicate; shares compounds with MITF primary; AlphaScreen MITF homodimerization, biotin/His-MITF beads; inhibition, % at 2.6 µM; 4,700 compounds, 16% hits; AID 1259372, 2018;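 active = inhibition above a cutoff derived from the DMSO control wells, cut at about 28% in these data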;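 also: 0% = MITF dimer wells with DMSO only; inhibitors lower the bead chemiluminescence by keeping MITF from dimerizing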
# AS interf DR = AlphaScreen optical interference compounds, dose response, counter-screen, biochemical, HTS | 480 compounds, 6% hits | AID 1259373, 2018 | AlphaScreen optical interference counterscreen, cell-free | shares compounds with MITF primary | IC50, µM; call rule not given here
# AlphaScreen intf2 = AlphaScreen optical interference compounds, counter-screen for MITF inhibitor project, biochemical, triplicate; 4,700 compounds, 7.6% hits; inhibition, % at 2.6 µM; shares compounds with MITF primary; LysRS AlphaScreen counterscreen, signal interference;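 active = inhibition above a cutoff derived from the DMSO control wells, cut at about 30% in these data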
# GPR151 conf act = GPR151 activators, triplicate retest, confirmation, cell-based, PathHunter beta-arrestin, luminescence. shares compounds with GPR151 activ. AID 1508609, 2020. GPR151 PathHunter beta-arrestin cells, 90 min; % of EA-reagent control over plate median. activation, % at 11.2 µM. 6,700 tested, under 10 active;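 active = mean percent activation across replicates above the confirmation screen cutoff of 4.91%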
# GPR119 counter = GPR119 activators in beta-arrestin cells, counter-screen for GPR151 activator project, cell-based, PathHunter beta-arrestin, luminescence, triplicate; shares compounds with GPR151 activ; 90 min; 0 = compound-well median, 100 = enzyme-acceptor control; activation, % at 11.2 µM; 6,700 compounds, 0.3% hits; AID 1508611, 2020;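 active = mean percent activation in the counterscreen above 29.09%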;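 also: counterscreen on off-target GPR119 to flag nonselective hits from the GPR151 activator screen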
# Target sequence (Q8TDV5 whole entry, looked up): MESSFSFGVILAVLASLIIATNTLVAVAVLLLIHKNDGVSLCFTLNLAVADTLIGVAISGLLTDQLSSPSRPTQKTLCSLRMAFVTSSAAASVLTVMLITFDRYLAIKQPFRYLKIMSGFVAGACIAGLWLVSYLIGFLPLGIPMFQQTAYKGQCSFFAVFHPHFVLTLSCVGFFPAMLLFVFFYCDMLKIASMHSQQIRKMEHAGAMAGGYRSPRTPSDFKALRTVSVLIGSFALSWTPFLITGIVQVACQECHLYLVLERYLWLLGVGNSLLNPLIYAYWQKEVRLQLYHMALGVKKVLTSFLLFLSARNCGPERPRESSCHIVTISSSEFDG
# An asterisk follows results filed as active; · = no result given; ! = a repeat was not active.
SMILES,TEAD-YAP block,MITF primary,GPR151 activ,FBW7 activator,MITF confirm,AlphaScreen intf2,others
Clc1ccccc1OCc1nc(-c2ccccn2)no1,-27,13,-7,0,·,·,
O=C(CCCOC(=O)C1CCN(S(=O)(=O)c2cccs2)CC1)c1ccc(F)cc1,2,-3,-1,0,·,·,
CN(C)CCS(=O)c1cc(-c2cn[nH]c2)ccc1NC(=O)[C@@H]1Cc2cc(F)ccc2CN1 (stereo not given in full),1,75*!,0,1.9*!,68*,8,AS interf DR=>6.5
O=C(Nc1ccccc1C(F)(F)F)c1cc2nc(-c3ccc4c(c3)OCO4)cc(C(F)(F)F)n2n1,-14,21,-2,0,·,·,
c1ccc(Oc2cccc(OCCn3cncn3)c2)cc1,-10,67*,5,0,-2,6,
CSc1ccc(CN2CCN(Cc3ccco3)CC2)cc1,1,85*,0,0,-1,-1,
CCOC(=O)N1CCN(C(=O)CN2CCC(Cn3cnc4ccccc43)CC2)CC1,29,76*,0,0,13,19,
CCOCC(O)CS(=O)Cc1ccc(Cl)cc1 (stereo not given),-10,7,0,0,·,·,
CC/C=C\C/C=C\C/C=C\CCCCCCCC(=O)OCC,·,-9,-2,·,·,·,
c1ccc(-c2nc(Nc3ccncc3)cc(-c3cccnc3)n2)cc1,22,-12,0,0,·,·,
CN1CCN(CC(=O)c2ccccc2F)CC1,4,78*,0,0,10,15,
O=C1c2ccc([N+](=O)[O-])cc2C(=O)N1c1c[nH]c(=O)[nH]c1=O,9,1,5.1*,-2,·,·,GPR151 conf act=0;GPR119 counter=1
CC1CC(C)CN(C(=O)c2cccc3c2-c2ccccc2C3=O)C1 (stereo not given),-9,66*,-1,0,5,-4,
COC(=O)N(C)c1nc2ccccc2s1,-20,72*,5.1*,0,-2,-7,GPR151 conf act=0;GPR119 counter=-10
CC1(C)C2CC=C(CN3CCN(Cc4ccc5c(c4)OCO5)CC3)C1C2 (stereo not given),7,64*,0,0,-3,4,
COC(=O)c1c(C(=O)OC)c(-c2cc(Cl)cc(Cl)c2)n2c1CS(=O)C2 (stereo not given),-1,7,1,1,·,·,
CCCNC(=O)CCCOc1ccc(Cl)cc1Cl,-4,12,13*,0,·,·,GPR151 conf act=-1;GPR119 counter=3
S=c1[nH]nc(-c2cccnc2)n1/N=C/C=C/c1ccco1,1,71*,0,0,77*,2,AS interf DR=>6.5
Cc1cccc(-c2nc3s/c(=C\c4ccco4)c(=O)n3n2)c1,1,9,1,0,·,·,
Fc1ccc(CN2CCC(N3CCN(c4ccccc4)CC3)CC2)cc1,-2,53*,-1,0,6,0,
CCCN1CCN(C(=O)CCc2nnc(CCc3cccc(OC)c3)o2)CC1,-4,-15,0,0,·,·,
COc1ccccc1N1CCN(Cc2ccc(OC)c(OC)c2OC)CC1,4,28,0,0,·,·,
COc1ccc(CCNC(=O)c2ccc3c(c2)ncn3-c2ccc(C)cc2C)cc1OC,15,11,0,0,·,·,
COC(=O)c1c(NC(=O)COC(=O)c2nc3nc(C)ccn3n2)sc2c1CCC2,9,14,1,0,·,·,
Cc1cc(C)n(CCC(=O)N(C)c2nc3c(s2)CCc2oc(C)cc2-3)n1,5,-12,1,0,·,·,
SMILES,TEAD-YAP block,MITF primary,GPR151 activ,FBW7 activator,MITF confirm,AlphaScreen intf2,others
CN(C(=O)/C=C\c1ccc2c(c1)OCO2)C(C(=O)Nc1ccc2c(c1)OCO2)c1ccccc1 (stereo not given),5,2,0,0,·,·,
Cc1ccc(OCCOCCN2CCCCC2)c([N+](=O)[O-])c1,4,77*,7.6*,0,12,14,GPR151 conf act=-1;GPR119 counter=-12
C=CCNC(=O)COc1c(C)cc(Br)cc1C,1,-10,12*,0,·,·,GPR151 conf act=0;GPR119 counter=2
Nc1ccccc1S(=O)(=O)NCC(=O)O,3,9,1,0,·,·,
Cc1ccc(NC(=O)CC2NCCNC2=O)cc1C (stereo not given),-14,72*,0,1,7,21,
CSc1ccccc1NC(=O)c1cnn2c(C(F)(F)F)cc(-c3cccs3)nc12,3,75*,-1,1,9,-1,
CC1=NN(C(=O)COc2cc(C)cc(C)c2)C(O)(c2ccc(Cl)cc2)C1 (stereo not given),-7,-5,0,0,·,·,
COC(=O)C(C)N1C(=O)S/C(=C/c2ccc(Cl)cc2)C1=O (stereo not given),-16,-2,0,0,·,·,
O=C1N[C@@H](COCc2ccccc2)C(=O)N2CCN(C(=O)NCc3ccccc3)C[C@H]12,6,75*,7.7*,0,72*,-3,AS interf DR=>6.5;GPR151 conf act=0;GPR119 counter=11
COc1ccc(OC)c(CN2CCN(C(=O)c3ccncc3)CC2)c1,0,74*,-1,0,-11,1,
Cc1sc2cc(Cl)ccc2[n+]1CCCS(=O)(=O)O,3,9,0,0,·,·,
COc1ccc(NC(=O)c2cnc(N3CCN(c4ncccn4)CC3)c3ccccc23)cc1OC,50*,63*,5.3*,0,-9,-4,GPR151 conf act=0;GPR119 counter=30*
CCCCNC(=O)/C(C#N)=C/c1ccccc1C(F)(F)F,-3,17,-1,0,·,·,
Cc1cc(I)cc2c1NC(C(=O)O)C1CC=CC21 (stereo not given),8,50,2,0,·,·,
CNCC(=O)Nc1c2c(nc3c1CCC3)CCCC2,0,61*,0,0,-2,-1,
CCN1C(=O)C(=Cc2ccc(-c3cccc(C(=O)O)c3)o2)C(=O)N(CC)C1=S,0,47,-1,0,·,·,
COc1ccc(OC)c(CN2CCN(Cc3ccccc3C)CC2)c1,-3,51*,-2,0,6,8,
COc1cc(OC)c(OC)cc1CN1CCC(N2CCCCC2)CC1,-7,60*,6.1*,0,20,17,GPR151 conf act=0;GPR119 counter=10

# Bioassay records from PubChem.
